Assay outcomes as filed in PubChem.
A selection: hits, their analogues and other compounds. The true share with any hit is near 14%.
USP17 inh: inhibitors of human USP17 deubiquitinase; Ubiquitin carboxyl-terminal hydrolase 17-like protein 5 (Homo sapiens), A8MUK1; purified USP17, Ub-rhodamine cleavage fluorescence, 3 h; inhibition, % at 50 µM; actives 6.5% (n = 47,000); AID 1645855, 2021
USP28 inh: inhibitors of human USP28 deubiquitinase; Ubiquitin carboxyl-terminal hydrolase 28 (Homo sapiens), Q96RU2; purified USP28, Ub-rhodamine cleavage fluorescence, 30 min; inhibition, % at 25 µM; actives 3% (n = 47,000)
USP8 block: inhibitors of human USP8 deubiquitinase; Ubiquitin carboxyl-terminal hydrolase 8 (Homo sapiens), P40818; purified USP8, Ub-rhodamine cleavage fluorescence, 30 min; inhibition, % at 20 µM; actives 4.2% (n = 47,000); AID 1645853, 2021
Target sequence (P40818 whole entry, looked up): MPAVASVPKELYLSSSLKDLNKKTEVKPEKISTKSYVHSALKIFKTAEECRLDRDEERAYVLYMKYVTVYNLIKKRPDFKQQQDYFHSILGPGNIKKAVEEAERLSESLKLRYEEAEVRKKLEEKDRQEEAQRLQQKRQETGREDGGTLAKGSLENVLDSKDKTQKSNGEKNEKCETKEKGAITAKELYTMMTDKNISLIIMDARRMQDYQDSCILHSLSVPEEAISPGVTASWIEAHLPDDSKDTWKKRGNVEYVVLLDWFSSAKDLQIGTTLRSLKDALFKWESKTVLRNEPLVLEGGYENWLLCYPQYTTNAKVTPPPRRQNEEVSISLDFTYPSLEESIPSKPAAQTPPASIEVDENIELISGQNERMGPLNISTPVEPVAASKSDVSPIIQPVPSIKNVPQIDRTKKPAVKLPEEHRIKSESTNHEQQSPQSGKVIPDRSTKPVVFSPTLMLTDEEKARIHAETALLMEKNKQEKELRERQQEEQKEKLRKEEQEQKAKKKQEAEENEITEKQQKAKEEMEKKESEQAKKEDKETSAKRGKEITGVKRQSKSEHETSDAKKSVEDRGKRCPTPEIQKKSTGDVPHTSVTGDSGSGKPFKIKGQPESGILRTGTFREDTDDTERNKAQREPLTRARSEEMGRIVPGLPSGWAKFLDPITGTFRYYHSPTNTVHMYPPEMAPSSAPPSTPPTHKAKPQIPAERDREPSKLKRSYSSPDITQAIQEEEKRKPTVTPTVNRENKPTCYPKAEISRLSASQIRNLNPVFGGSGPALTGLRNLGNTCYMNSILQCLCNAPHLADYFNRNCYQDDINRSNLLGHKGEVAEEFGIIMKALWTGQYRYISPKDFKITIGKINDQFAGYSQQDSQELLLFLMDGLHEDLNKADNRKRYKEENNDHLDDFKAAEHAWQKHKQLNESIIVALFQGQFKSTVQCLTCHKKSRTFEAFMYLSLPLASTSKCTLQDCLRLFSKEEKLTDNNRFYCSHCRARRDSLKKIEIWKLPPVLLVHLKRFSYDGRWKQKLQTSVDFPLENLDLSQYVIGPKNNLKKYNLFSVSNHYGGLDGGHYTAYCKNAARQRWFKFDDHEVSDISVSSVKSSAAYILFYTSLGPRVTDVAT
USP30 inh: inhibitors of human USP30 deubiquitinase; Ubiquitin carboxyl-terminal hydrolase 30 (Homo sapiens), Q70CQ3; purified USP30, Ub-rhodamine cleavage fluorescence; inhibition, % at 25 µM; actives 5.3% (n = 47,000)
USP10 inh: inhibitors of human USP10 deubiquitinase | Ubiquitin carboxyl-terminal hydrolase 10 (Homo sapiens), Q14694 | purified USP10, Ub-rhodamine fluorescence, 60 min | inhibition, % at 20 µM | actives 1.1% (n = 47,000)
Of the large screens only hits and unclear results are named; the others gave an inactive call. Rule as the data show it: active = inhibition above about 30%; inactive = the rest.

Cc1ccccc1C(=O)Nc1c(-c2ccc3c(c2)OCO3)c(=O)c2ccccc2n1C	none
C(=C\c1ccccc1)/CSc1nnc(-c2ccco2)o1	USP28 inh 32
O=C(NC1CCN(Cc2ccccc2)CC1)C1CCCN(S(=O)(=O)N2CCCCC2)C1 (configuration not stated)	none
CCCn1c(NC(=O)c2cccnc2)nc2ccccc21	USP28 inh 31
Cc1ccccc1-c1noc(-c2c(O)c3ccccc3[nH]c2=O)n1	none
Cc1ccc(-n2nnc(C(=O)NC3CCCCC3)c2N)cc1	USP17 inh 53
CC(Sc1nc2ncc(Cl)cc2[nH]1)C(=O)Nc1ccc2c(c1)OCO2 (configuration not stated)	USP8 block 38
COc1cccc(Cn2cc(S(=O)(=O)N3CCCCC3)ccc2=O)c1	none
COc1ccccc1NC(=O)Cn1cc(C(=O)c2ccc(C)cc2)c(=O)c2cc(Cl)ccc21	USP17 inh 60.5, USP10 inh 31.0
COc1cccc(-c2cc(C(=O)Nc3cccc(C(C)=O)c3)[nH]n2)c1	none
Cc1ccc(-n2nnc(C(=O)NC3CCCC3)c2N)cc1	none
COc1ccccc1NS(=O)(=O)c1cc(NC(=O)c2cccc(-c3ccc(O)cc3)c2)ccc1C	USP17 inh 35, USP30 inh 30
Cc1ccc(Nc2nc(C(=O)NCc3ccc4c(c3)OCO4)cc3occc23)cc1Cl	USP17 inh 66, USP8 block 76
Cc1nc2c(-c3ccccc3)noc2c(=O)n1CC(=O)O	USP30 inh 31.2
CCN1CCCC1CNC(=O)Cn1ncn2nc(-c3ccc(OC)cc3)cc2c1=O (configuration not stated)	none
Cc1cc2n(n1)C(c1ccc(Cl)c(Cl)c1)Nc1ccccc1-2 (configuration not stated)	none
O=C(c1ccccc1)C(CC(=O)N1CCCC1)c1nc2ccccc2s1 (configuration not stated)	none
Nc1ncccc1C(=O)N1CC[C@@H]2[C@H]1CCCC(=O)N2Cc1ccc(F)cc1	none
CC(C)C[C@H](NC(=O)N1CCn2c1nc1ccccc12)C(=O)NCCc1ccccc1	none
Cn1c(=O)c(-c2ccc(C(=O)NCc3cccc(Cl)c3)cc2)nc2cccnc21	USP17 inh 66.9, USP8 block 43.3, USP30 inh 82.3
Cc1ccc(-c2ncc(C(=O)NC(C)c3ccccn3)c(-c3ccncc3)n2)cc1 (configuration not stated)	none
O=C(NCCc1ccccc1)c1ccccc1-c1ccccc1C(=O)NCCc1ccccc1	USP30 inh 32
COc1ccc(C(C)=O)cc1COC(=O)c1cc(S(=O)(=O)N2CCOCC2)ccc1F	none (no result: USP28 inh, USP30 inh)
c1ccc2c(-c3nc(C4CC4)no3)nnc(NCc3ccncc3)c2c1	USP17 inh 53
O=C1CCCN1c1ccc(S(=O)(=O)Nc2cccc3cccnc23)cc1	none
Cc1cccc(Nc2cc(C3CCN(C(=O)c4cnc[nH]4)CC3)ccn2)n1	none
O=C(O)/C=C/C(=O)Nc1cc(CC(=O)O)ccc1O	none
Cc1cc(O)c2c(=O)c3c(O)cccc3oc2c1O	USP17 inh 37.4
CCCN1CCN(C(=O)c2cn3ccnc(-c4ccc(F)cc4)c3n2)CC1	none
CC(=O)N1CCN(S(=O)(=O)c2cc3c4c(c2)CCC(=O)N4CCC3)CC1	none
Nc1nonc1C(=O)NCCNCc1cccc(OCc2ccc(Cl)cc2)c1	USP28 inh 56
COc1ccc(CNC(=O)[C@H](CCSC)NC(=O)N2CCn3c2nc2ccccc23)cc1	USP30 inh 44
c1ccc2c(c1)CCN(c1ncnc3c1[nH]c1ccccc13)C2	USP8 block 44
CCc1ccc2ncc(S(=O)(=O)c3ccc(C)cc3)c(Nc3cccc(OC)c3)c2c1	none (no result: USP28 inh, USP30 inh)
CC(C)CCN1CCCn2nnc(COc3cccnc3)c2C1	none
O=C(Nc1ccc(CN2CCOCC2)cc1)c1cc2cc(Br)ccc2o1	USP28 inh 46.6
CCc1ccccc1NC(=O)COc1ccccc1-c1nnc(-c2ccccc2)o1	USP17 inh 52.5, USP30 inh 38.1
Cc1ccc(C2=NC3(CCN(Cc4cccc(F)c4)CC3)NC2=O)cc1	none (no result: USP17 inh)
O=C(c1ccccn1)N1CC[C@@H]2CN(Cc3cccc(Cl)c3)S(=O)(=O)[C@@H]2CC1	none
O=C(Nc1ccccc1Cl)N(Cc1cc2cc3c(cc2[nH]c1=O)OCCO3)C1CCCCC1	USP17 inh 52
O=C(NCc1ccccc1Cl)C1=Cc2ccccc2OC1	none
CCc1noc2ncnc(NC3CCCCC3)c12	none
Cc1ccccc1NC(=O)CCCN1C(=O)c2cccnc2Sc2ccccc21	none
CCn1cc2nc(SCC(=O)NC3CCCC3)n(Cc3ccc(C)cc3)c(=O)c2n1	USP17 inh 63, USP30 inh 70
CN1CC(=O)N(CC(=O)N2CCN(c3ccc(F)cc3)CC2)c2ccccc2C1=O	none
Cc1cccc(Nc2nnc(SCC(=O)Nc3ccccc3F)s2)c1	none
Cc1ccccc1NC(=O)CNc1ccc(C#N)cc1	none
COC(=O)CSc1nc2ccccc2c(=N)n1-c1ccc(Cl)cc1	none
Cn1c2ccccc2c2ncn(Cc3ccc(F)cc3)c(=O)c21	USP17 inh 71, USP28 inh 32, USP30 inh 34
O=C(Nc1ccccc1)c1cc(-c2ccncc2)n[nH]1	none
O=C(Cn1c(NCc2ccccc2)nc2ccccc21)NCC(F)(F)F	USP17 inh 45, USP30 inh 52
c1ccc(-n2nnc(-c3noc(-c4ccccn4)n3)c2-c2ccncc2)cc1	USP17 inh 63.5, USP8 block 32.1
c1ccc2c(-c3nc(C4CC4)no3)nnc(NC3CCCCC3)c2c1	USP30 inh 33
COc1cccc(CN2CCC(c3cc(=O)[nH]c(-c4cccnc4)n3)CC2)c1	none
COc1ccc(S(=O)(=O)c2nnn3c2nc(Nc2ccccc2)c2ccccc23)cc1	none
CCn1c(=O)c(C(=O)NCc2ccc(F)cc2F)nc2cccnc21	none
COc1cc(CCNC(=O)CCc2nc3cccnc3n2-c2ccccc2)cc(OC)c1OC	none
O=C(NCc1cccnc1)c1nc2c(s1)CCCN2CC1CC1	none
Cc1ccccc1NC(=O)N(C)c1nc2c(s1)CN(Cc1ccccc1)C2=O	none
CN(Cc1ccccc1)S(=O)(=O)c1ccc2[nH]cc(C(=O)NCc3cccs3)c(=O)c2c1	USP17 inh 60
COc1cccc(OCCCSc2nc3ccccc3[nH]2)c1	USP28 inh 41
Cn1c(=O)[nH]c(=O)c2c1nc(N1CCc3ccccc3C1)n2CCSc1nnnn1-c1ccccc1	USP8 block 86
CCOc1cccc(NC(=O)c2ccc(S(=O)(=O)N3CCc4ccccc4C3)cc2)c1	USP17 inh 53, USP30 inh 41
